In one experiment the test system is CRL-7250. Kind of experiment: Cytotoxic Profiling of Annotated Libraries Using Quantitative High-Throughput Screening (AID 1296008). For max response: % is set by controls: 0 for no effect and ±100 for the full control effect. Note: potency is the fitted concentration of half-maximal effect. Particulars: Five cell lines viability, CellTiter-Glo ATP luminescence, 48-72 h; max response: hits give low values. The method in brief: (§1)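 Compounds were pin-transferred onto cells and incubated 48 or 72 hr at 37 degree Celsius, 95% humidity. CellTiter-Glo was added, plates sat 10 min at room temperature, then ATP-coupled luminescence was imaged as the viability read-out.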

The test system of the next experiment is HEK293. Described as above. Particulars: Five cell lines viability, CellTiter-Glo ATP luminescence, 48-72 h; max response: hits give low values. The method in brief: as §1
Background: Cellular ATP, detected with luciferase, serves as a proxy for viable cell number.

Experiment [1] deals with HaCat. Described as above. Particulars: Five cell lines viability, CellTiter-Glo ATP luminescence, 48-72 h; max response: hits give low values. The essentials:
as §1

A further experiment has as its system KB-3-1. Described as above. Particulars: Five cell lines viability, CellTiter-Glo ATP luminescence, 48-72 h; max response: hits give low values. The essentials: as §1
In a further experiment the test system is NIH3T3. Described as above. Particulars: Five cell lines viability, CellTiter-Glo ATP luminescence, 48-72 h; max response: hits give low values. The essentials:
as §1

The subject of experiment [2] is HACAT. Put plainly: qHTS assay to identify novel small-molecules to repurpose for Merkel cell carcinoma treatment (AID 1296009). Particulars: MCC and control cell lines, CellTiter-Glo viability, 72 h; at 44.8 µM (top of the series) unless noted. The essentials: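 Luminescence from CellTiter-Glo, read 10 min after addition at room temperature, reported viability following a 72 hr, 37 degree celsius treatment with NPC or MIPE compounds in titration; values normalized to plate controls.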
A general note: In qHTS, concentration-response curves come from the screen itself.

“And” between values parts separate entries of the source, which are not always exact repeats. Equal entries are not always repeated. Inconclusive results are not listed. Values without a mark were called inactive. The source made the active and inactive calls. Calls come from the whole dose curve; as a rule, active = well fitted inhibition curve with a large enough effect; inconclusive = small, poorly fitted or top-dose-only effect; inactive = flat fitted curve, though single readings scatter.

Among the data in PubChem BioAssay (NCATS) are max response, outcome and Potency values, retold here.
Note: nearly all actives have a fitted effect of over 60% in size.

Turning to `C[N+]1(C)CCC(OC(=O)C(O)(c2ccccc2)C2CCCC2)C1` (configuration not stated), the max response is 2.29% with CRL-7250; -9.88% in the experiment with HEK293; -6.32% and -2.46% in the experiment with KB-3-1; -0.313% in the experiment on NIH3T3. In addition, the call in the experiment on HaCat [1] and in the experiment on HACAT [2] was inactive.
With `COc1ccccc1N1CCN(CCN2C(=O)CC3(CCCC3)CC2=O)CC1`, the max response in the experiment with CRL-7250 was -8.79%; with KB-3-1, 1.39%. For the same compound, the call with HEK293, with HaCat [1], in the experiment with NIH3T3 and in the experiment with HACAT [2] was inactive.
As to `CCc1cc(S(=O)(=O)O)c2cc(C(C)C)cccc1-2`, the max response was 4.56% with CRL-7250; -0.992% in the experiment with HEK293; 0.42% in the experiment with HaCat [1]; 7.96% in the experiment on KB-3-1; 1.41% in the experiment on NIH3T3.
For `NC(=O)COCCN1CCN(C(c2ccccc2)c2ccc(Cl)cc2)CC1` (configuration not stated), the max response with CRL-7250 is 0.918%; in the experiment on HEK293, 1.14%; in the experiment on HaCat [1], -16.4%; with KB-3-1 it was -17.1%. Also, in the experiment on NIH3T3, the compound was classed as inactive.
Take `CCOc1ccc(NS(=O)(=O)c2ccc(N)cc2)nn1`: the max response in the experiment on CRL-7250 was 2.59%; in the experiment with HaCat [1] it was 1.89%; in the experiment with KB-3-1, -7.66%; in the experiment on NIH3T3, 3.16%. Further, the result with HEK293 was inactive.
For the compound `OC[C@]1(O)OC[C@@H](O)[C@H](O)[C@@H]1O`, the max response in the experiment with CRL-7250 is -7.2%; in the experiment on HaCat [1], -0.702%; with KB-3-1, -6.46%. Moreover, the compound was called inactive with HEK293 and with NIH3T3.
Consider `Cc1ccccc1N1CCN(CCc2nnc3n2CCCC3)CC1`, for which the max response was -7.88% with CRL-7250, -11.8% in the experiment on HaCat [1], -5.62% in the experiment with KB-3-1 and 4.77% in the experiment on NIH3T3. Further, in the experiment with HEK293, the outcome was inactive.
On to `CCO[C@H](Cc1ccc(OCCc2ccc(OS(C)(=O)=O)cc2)cc1)C(=O)O`, for which the max response with CRL-7250 is -4.09%; in the experiment on HEK293 it was -6.35%; with KB-3-1, -10.5%; in the experiment on NIH3T3, -1.31%. The compound was called inactive in the experiment on HaCat [1] and in the experiment on HACAT [2].
With `Cc1ccc(O)cc1`, the max response with CRL-7250 is -3.08%; in the experiment on HEK293, 0.45%; with KB-3-1, -1.63% and -10.4%; in the experiment on NIH3T3 it was 0.99%. Besides, the compound was called inactive in the experiment with HaCat [1] and in the experiment on HACAT [2].
Consider `O=C(CCCCC(=O)Nc1c(I)cc(I)c(C(=O)O)c1I)Nc1c(I)cc(I)c(C(=O)O)c1I`, for which the max response in the experiment on CRL-7250 is 2.98%; in the experiment on HaCat [1], 4.99%; with KB-3-1 it was -11.9%; with NIH3T3, 4.23%. For the same compound, in the experiment on HEK293, the outcome was inactive.
Take `N=C(N)c1ccc(OCCCOc2ccc(C(=N)N)cc2)cc1`: the max response in the experiment with CRL-7250 is 2.23%; in the experiment with KB-3-1, -29%. Besides, in the experiment with HEK293, the Potency was 7.5 µM (active). In addition, the compound was called inactive with HaCat [1], in the experiment with NIH3T3 and in the experiment with HACAT [2].
In the case of `O=C(Oc1ccccc1)c1ccccc1O`, the compound was classed as inactive in the experiment with CRL-7250, in the experiment with HEK293, with HaCat [1] and in the experiment with HACAT [2]. Moreover, the max response in the experiment on KB-3-1 was -0.601%; in the experiment on NIH3T3, 3.3%.
As to `CN1C(CSCC(F)(F)F)Nc2cc(Cl)c(S(N)(=O)=O)cc2S1(=O)=O` (configuration not stated), the max response in the experiment with CRL-7250 is -17.8%; in the experiment on HEK293, 1.71%; in the experiment with HaCat [1], 4.02%; in the experiment with KB-3-1, 38.2%. For the same compound, in the experiment with NIH3T3, the result was inactive.
Regarding `Cn1cc(S(C)=O)c(=O)c2ccc(F)cc21` (configuration not stated), the max response was -2.16% with CRL-7250, -2.1% in the experiment with HEK293, -31% in the experiment on HaCat [1] and 2.67% with KB-3-1. In the experiment on NIH3T3, the compound was called inactive.
With `Cc1cc(O)c2c(O)c3c(O)cccc3cc2c1`, the compound was classed as inactive in the experiment with CRL-7250, in the experiment with HaCat [1] and in the experiment on HACAT [2]. The max response was -2.16% in the experiment on HEK293, -20.5% in the experiment on KB-3-1 and -2.19% with NIH3T3.
As to `CSc1ccc(/C=C2/C(C)=C(CC(=O)O)c3cc(F)ccc32)cc1`, the call in the experiment on CRL-7250, in the experiment with HaCat [1] and in the experiment on HACAT [2] was inactive. For the same compound, the max response in the experiment on HEK293 is 0.521%; in the experiment on KB-3-1 it was -18.2%; with NIH3T3, -3.24%.
As for `O=C(COCCOCCOCC(=O)Nc1c(I)cc(I)c(C(=O)O)c1I)Nc1c(I)cc(I)c(C(=O)O)c1I`, the result with CRL-7250, in the experiment with HaCat [1] and in the experiment on HACAT [2] was inactive. Also, the results for the max response with HEK293, in the experiment on KB-3-1 and in the experiment on NIH3T3 were 0.699%, -17% and 4.72%, respectively.
Take `CCCC(=O)O[C@]1(C(=O)COC(=O)CC)CC[C@H]2[C@@H]3CCC4=CC(=O)CC[C@]4(C)[C@H]3[C@@H](O)C[C@@]21C`: the max response is 1.61% in the experiment on CRL-7250, 3.26% in the experiment with HEK293, -1.68% in the experiment on KB-3-1 and 1.36% in the experiment with NIH3T3. Besides, the compound was classed as inactive with HaCat [1]. In the experiment on HACAT [2], the outcome is “inactive [at 17.4 µM]”.
As to `COC(=O)C1=CO[C@@H](O)[C@@H]2C(CO)=CC[C@H]12`, the max response with CRL-7250 was 0.169%; with HEK293, -25.4%; in the experiment on HaCat [1], -1.37%; in the experiment on KB-3-1 it was -12.1%; in the experiment with NIH3T3, -14.6%.
Consider `CC(=O)OCC(=O)[C@@]1(O)[C@H](OC(C)=O)C[C@H]2[C@@H]3CCC4=CC(=O)C=C[C@]4(C)[C@@]3(F)[C@@H](O)C[C@@]21C`, for which the compound was called inactive with CRL-7250, in the experiment with HEK293, with HaCat [1], in the experiment on NIH3T3 and with HACAT [2]. Moreover, the max response with KB-3-1 is 1.08%.
`O=C(O)[C@@H](O)[C@H](O)[C@H](O)[C@@H](O)C(=O)O`: the max response in the experiment on CRL-7250 is -8.84%; in the experiment on HEK293, 3.38%; in the experiment with KB-3-1, -10.9%; in the experiment on NIH3T3, -2.02%. The outcome with HaCat [1] and in the experiment on HACAT [2] was inactive.
